Experimental findings from PubChem BioAssay (NCI) are described below.

Several values for one entry are separate records, joined by “and”; a condition that tells them apart may be missing. Equal values may be shown once. The panel holds about 83,000 compounds, 20% with a hit somewhere; the sample as a whole holds those more often.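 Percent growth is the endpoint: 0 to 100 indicates growth inhibition (40 means 60% inhibition), 0 means no net growth, and negative values indicate cell death.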 A number with no mark means an inactive call. Activity calls are given as the source filed them. The calls were made as follows: active = growth percent below 10; inactive = the rest.

Test in all cases: NCI-60 one-dose screen, 48 h (100 = growth as untreated, 0 = no growth, -100 = all killed)
Details in all cases: 10 µM unless noted

Assay [1] concerns HCT-15 colon.
In assay [2] the test system is HT29 colon.
Assay [3] concerns SNB-75 CNS.
For assay [4], the system named is SNB-19 CNS.
Assay [5] deals with U251 CNS.
For assay [6], the system named is PC-3 prostate.
Assay [7] has as its system SK-MEL-5 melanoma.
The subject of assay [8] is UACC-62 melanoma.
Assay [9] concerns LOX IMVI melanoma.
Assay [10] relates to SK-MEL-28 melanoma.

`COc1ccc(-c2cc(-c3cc(OC)c(OC)c(OC)c3)[nH]c(=O)c2C#N)cc1`: the growth in [1] is 81%; in [2], 103%; in assay [3] it was -22.4% (active); in assay [4] it was 8.18% (active); in assay [5] it was 42.2%; in assay [6], 70.9%. Besides, the growth was 64.9% in assay [7], 59.3% in [8], 40.2% in [9] and 51.9% in assay [10].

Consider `O=C(CSc1nc2sc3c(c2c(=O)n1-c1ccc(Cl)cc1)CCCC3)N/N=C/C=C/c1ccccc1`, for which the growth was -57.6% (active) in assay [1]; -19.3% (active) in [2]; -23.2% (active) in [3]; 27% in [4]; -76.4% (active) in assay [5]; -17.4% (active) in assay [6]. Further, the growth was -95.2% (active) in [7], -79.9% (active) in assay [8], 31.7% in assay [9] and -80.1% (active) in assay [10].

With `O=C(CSc1nc2c(c(=O)[nH]1)CCCC2)Nc1ccccc1C(=O)O`, the growth in [1] is 98.3%; in assay [2], 105%; in assay [3] it was 125%; in [4], 99.7%; in assay [5] it was 103%; in assay [6], 106%. Besides, the growth is 99.3% in assay [7], 96.1% in assay [8], 101% in assay [9] and 112% in [10].

In the case of `CN(CCSSCCN1CCOCC1)C(=O)Oc1cc2c(c3ccccc13)[C@H](CCl)CN2C(=O)c1cc2cc(OCCCN3CCC3)ccc2[nH]1`, the growth in [1] is -49.3% (active); in assay [2] it was -40.5% (active); in assay [3] it was -46% (active); in [4] it was -100% (active); in [5], -60.3% (active); in assay [6] it was -21.9% (active). For the same compound, the growth in [7] is -89.6% (active); in assay [8], -72.7% (active); in assay [9], -73% (active); in assay [10], -58% (active).

As to `COc1cc(CNC(=O)C[C@H](C)CCC=C(C)C)ccc1OCc1cn(-c2ccccc2Cl)nn1`, the growth in assay [1] was 53.8%; in assay [2], 76.7%; in assay [3], 60%; in assay [4], 61.3%; in assay [5] it was 80.6%; in assay [6], 49.4%. For the same compound, the growth in assay [7] was 5.29% (active); in [8], 39.6%; in assay [9], 56.4%; in assay [10] it was 69.8%.

Take `COc1c(F)ccc(C(=O)Nc2ccc3nc(NC(=O)C4CCCN(S(=O)(=O)c5ccc(C(C)(C)C)cc5)C4)sc3c2)c1F` (stereo not given): the growth was 63.3% in [1]; 55.4% in assay [2]; 66.4% in assay [3]; 78.2% in assay [4]; 58.8% in assay [5]; 45.8% in assay [6]. Moreover, the growth is 66.5% in assay [7], 55.9% in assay [8], 43.9% in assay [9] and 81.3% in assay [10].

Turning to `CC(C)(C)OC(=O)N1CCC2(CC1)Oc1ccccc1[C@H]1CC(c3ccc(Br)cc3)=NN12`, the growth in [1] was 59.1%; in assay [2] it was 96.7%; in assay [3], 72.8%; in assay [4], 78%; in assay [5], 82.8%; in assay [6], 66.6%. Besides, the growth in [7] is 76.2%; in assay [8], 41.3%; in assay [9] it was 54.2%; in assay [10], 113%.

As for `O=C(CSc1nc2sc3c(c2c(=O)n1-c1ccc(Cl)cc1)CCCC3)NNC(=O)c1ccc(Br)cc1`, the growth is 73.9% in assay [1]; 100% in assay [2]; 82.7% in assay [3]; 24.8% in [4]; 26.6% in [5]; 71.8% in assay [6]. Further, the growth was 74.2% in assay [7], 36.6% in assay [8], 52.1% in assay [9] and 78.8% in assay [10].

For the compound `FC(F)(F)CN1CCN(CCn2c(C(F)(F)F)cc3c(Cl)ncnc32)CC1`, the growth was -56.7% (active) in assay [1]; 12.5% in assay [2]; -32.1% (active) in assay [3]; -87.5% (active) in assay [4]; -12.6% (active) in assay [5]; 18.2% in [6]. For the same compound, the growth is 9.63% (active) in assay [7], 28.4% in assay [8], -96.7% (active) in assay [9] and 31.3% in assay [10].

As for `CC(=O)Nc1cccc(-n2c(COc3ccc(Br)cc3)nc3ccccc32)c1`, the growth in assay [1] was 88.7% and 107%; in [2], 123% and 115%; in assay [3] it was 89% and 94.7%; in [4], 96.9% and 98.7%; in assay [5] it was 94.9% and 113%; in assay [6] it was 72.8% and 103%. The growth in assay [7] is 90.3% and 103%; in assay [8], 71.9% and 91.9%; in assay [9], 91.8% and 104%; in assay [10], 101% and 106%.

In the case of `Cc1ccc(NC(=O)N/N=C/c2c[nH]c3ccccc23)c(C)c1`, the growth is 9.06% (active) in [1]; -35.4% (active) in [2]; 14.5% in assay [3]; 34.7% in [4]; 9.2% (active) in assay [5]; 27.8% in assay [6]. Besides, the growth in [7] is 5.42% (active); in assay [8], 8.67% (active); in [9], -19% (active); in assay [10], 47.8%.

As for `COc1ccc(NC(=O)CSc2nnc(-c3ccc(-c4nc5ccccc5[nH]4)cc3)o2)cc1`, the growth in assay [1] is 18.2%; in [2], 18%; in assay [3], 63.4%; in [4], -5.58% (active); in [5], -68.2% (active); in assay [6] it was 25.1%. Further, the growth in [7] is 14%; in [8] it was 17.8%; in [9], -63.9% (active); in assay [10] it was -72.3% (active).
